ChEMBL document CHEMBL1961873, “Compounds: GSK PKIS; Assays: Nanosyn kinase panel” (2012)

Columns and labels:
[1] = biological target: Sphingosine kinase 1 (Homo sapiens) (UniProt Q9NYA1); conditions: at 1 µM;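 also: mean SPHK1 inhibition value reported from the GSK PKIS kinase panel screen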
[2] = biological target: T1, Sphingosine kinase 2 (Homo sapiens) (UniProt Q9NRA0); conditions: at 0.1 µM
T1 sequence (whole entry): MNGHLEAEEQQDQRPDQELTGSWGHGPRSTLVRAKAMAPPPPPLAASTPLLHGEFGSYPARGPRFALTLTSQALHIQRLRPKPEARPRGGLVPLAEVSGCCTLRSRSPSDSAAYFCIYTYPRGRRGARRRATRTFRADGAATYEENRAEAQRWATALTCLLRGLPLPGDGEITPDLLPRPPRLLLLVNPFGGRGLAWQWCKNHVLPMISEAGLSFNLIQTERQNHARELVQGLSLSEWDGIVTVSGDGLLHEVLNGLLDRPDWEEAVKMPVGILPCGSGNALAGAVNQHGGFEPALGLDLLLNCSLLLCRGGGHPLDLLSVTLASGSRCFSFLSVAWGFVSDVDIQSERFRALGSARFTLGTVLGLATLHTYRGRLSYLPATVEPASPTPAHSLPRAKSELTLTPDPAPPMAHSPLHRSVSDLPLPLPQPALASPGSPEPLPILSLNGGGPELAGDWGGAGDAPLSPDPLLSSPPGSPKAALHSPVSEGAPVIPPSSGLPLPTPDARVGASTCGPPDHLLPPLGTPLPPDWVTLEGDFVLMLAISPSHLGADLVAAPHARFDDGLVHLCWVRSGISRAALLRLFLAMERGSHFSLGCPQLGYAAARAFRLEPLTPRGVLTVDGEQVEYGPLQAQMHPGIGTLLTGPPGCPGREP

[3] = biological target: T1, Sphingosine kinase 2 (Homo sapiens); conditions: at 1 µM
[4] = biological target: Casein kinase II subunit alpha (Homo sapiens) (UniProt P68400); conditions: at 0.1 µM
[5] = biological target: Casein kinase II subunit alpha (Homo sapiens) (UniProt P68400); conditions: at 1 µM
[6] = biological target: T2, Inhibitor of nuclear factor kappa-B kinase subunit alpha (Homo sapiens) (UniProt O15111); conditions: at 0.1 µM
T2 sequence (whole entry): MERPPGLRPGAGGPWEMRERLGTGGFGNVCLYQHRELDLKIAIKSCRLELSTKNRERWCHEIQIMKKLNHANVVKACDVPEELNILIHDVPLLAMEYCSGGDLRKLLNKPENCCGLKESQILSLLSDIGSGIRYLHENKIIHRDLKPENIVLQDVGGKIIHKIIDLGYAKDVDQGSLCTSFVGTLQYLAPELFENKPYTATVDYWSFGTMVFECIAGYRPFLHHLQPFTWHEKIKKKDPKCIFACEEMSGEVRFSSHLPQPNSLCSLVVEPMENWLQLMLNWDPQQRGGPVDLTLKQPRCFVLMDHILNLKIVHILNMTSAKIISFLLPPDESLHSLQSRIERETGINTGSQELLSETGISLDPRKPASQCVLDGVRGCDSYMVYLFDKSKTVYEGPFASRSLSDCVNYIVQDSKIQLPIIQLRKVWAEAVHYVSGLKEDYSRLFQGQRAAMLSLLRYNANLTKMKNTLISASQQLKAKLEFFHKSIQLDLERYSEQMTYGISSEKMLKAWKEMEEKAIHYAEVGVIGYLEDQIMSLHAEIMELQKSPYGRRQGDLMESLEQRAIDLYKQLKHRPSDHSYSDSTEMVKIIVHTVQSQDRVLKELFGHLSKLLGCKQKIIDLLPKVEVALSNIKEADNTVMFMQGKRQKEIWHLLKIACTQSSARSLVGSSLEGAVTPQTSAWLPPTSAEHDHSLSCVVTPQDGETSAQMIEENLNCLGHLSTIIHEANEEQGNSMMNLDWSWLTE

[7] = biological target: T2, Inhibitor of nuclear factor kappa-B kinase subunit alpha (Homo sapiens); conditions: at 1 µM
[8] = biological target: T3, Inhibitor of nuclear factor kappa-B kinase subunit beta (Homo sapiens) (UniProt O14920); conditions: at 0.1 µM
T3 sequence (whole entry): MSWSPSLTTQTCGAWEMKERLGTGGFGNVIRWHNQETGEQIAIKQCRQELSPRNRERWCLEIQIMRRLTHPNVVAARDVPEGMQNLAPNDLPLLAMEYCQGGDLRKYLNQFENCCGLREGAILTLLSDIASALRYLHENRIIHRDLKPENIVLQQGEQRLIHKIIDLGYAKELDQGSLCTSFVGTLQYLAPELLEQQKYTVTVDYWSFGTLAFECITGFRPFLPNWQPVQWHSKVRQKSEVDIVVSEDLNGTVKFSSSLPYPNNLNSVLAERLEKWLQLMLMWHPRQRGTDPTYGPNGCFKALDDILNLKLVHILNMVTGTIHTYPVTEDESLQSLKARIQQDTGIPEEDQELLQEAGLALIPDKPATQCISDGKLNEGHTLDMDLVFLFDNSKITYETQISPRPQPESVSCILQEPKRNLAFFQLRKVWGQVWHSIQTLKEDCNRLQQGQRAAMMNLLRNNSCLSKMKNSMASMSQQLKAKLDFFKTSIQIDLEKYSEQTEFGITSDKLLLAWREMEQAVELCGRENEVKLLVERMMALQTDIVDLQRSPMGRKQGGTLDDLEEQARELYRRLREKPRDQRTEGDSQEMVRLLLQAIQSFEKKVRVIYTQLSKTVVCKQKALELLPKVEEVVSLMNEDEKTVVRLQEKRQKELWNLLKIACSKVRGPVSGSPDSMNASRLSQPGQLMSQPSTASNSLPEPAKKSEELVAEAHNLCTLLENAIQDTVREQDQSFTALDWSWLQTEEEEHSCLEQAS

[9] = biological target: T3, Inhibitor of nuclear factor kappa-B kinase subunit beta (Homo sapiens); conditions: at 1 µM
[10] = biological target: T4, Inhibitor of nuclear factor kappa-B kinase subunit epsilon (Homo sapiens) (UniProt Q14164); conditions: at 0.1 µM
T4 sequence (whole entry): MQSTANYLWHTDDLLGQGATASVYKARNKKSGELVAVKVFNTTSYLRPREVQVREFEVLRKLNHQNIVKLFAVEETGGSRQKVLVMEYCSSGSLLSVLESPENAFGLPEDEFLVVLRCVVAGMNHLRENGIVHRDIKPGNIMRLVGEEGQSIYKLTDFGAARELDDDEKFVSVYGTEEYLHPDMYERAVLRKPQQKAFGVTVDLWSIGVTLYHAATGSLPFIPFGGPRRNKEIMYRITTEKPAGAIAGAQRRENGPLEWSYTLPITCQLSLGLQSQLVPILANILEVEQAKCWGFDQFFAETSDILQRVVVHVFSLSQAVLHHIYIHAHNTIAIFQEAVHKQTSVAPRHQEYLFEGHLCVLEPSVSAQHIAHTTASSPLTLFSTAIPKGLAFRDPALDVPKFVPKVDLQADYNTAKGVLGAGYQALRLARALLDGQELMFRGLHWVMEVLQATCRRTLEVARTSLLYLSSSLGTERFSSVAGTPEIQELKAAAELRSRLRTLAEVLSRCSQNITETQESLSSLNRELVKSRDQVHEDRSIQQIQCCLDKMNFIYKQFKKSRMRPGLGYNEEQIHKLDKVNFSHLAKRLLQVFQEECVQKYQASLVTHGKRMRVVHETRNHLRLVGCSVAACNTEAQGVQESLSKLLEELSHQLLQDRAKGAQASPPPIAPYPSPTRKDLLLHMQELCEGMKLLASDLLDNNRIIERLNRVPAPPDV

[11] = biological target: T4, Inhibitor of nuclear factor kappa-B kinase subunit epsilon (Homo sapiens); conditions: at 1 µM
[12] = biological target: T5, Serine/threonine-protein kinase Nek1 (Homo sapiens) (UniProt Q96PY6); conditions: at 0.1 µM
T5 sequence (whole entry): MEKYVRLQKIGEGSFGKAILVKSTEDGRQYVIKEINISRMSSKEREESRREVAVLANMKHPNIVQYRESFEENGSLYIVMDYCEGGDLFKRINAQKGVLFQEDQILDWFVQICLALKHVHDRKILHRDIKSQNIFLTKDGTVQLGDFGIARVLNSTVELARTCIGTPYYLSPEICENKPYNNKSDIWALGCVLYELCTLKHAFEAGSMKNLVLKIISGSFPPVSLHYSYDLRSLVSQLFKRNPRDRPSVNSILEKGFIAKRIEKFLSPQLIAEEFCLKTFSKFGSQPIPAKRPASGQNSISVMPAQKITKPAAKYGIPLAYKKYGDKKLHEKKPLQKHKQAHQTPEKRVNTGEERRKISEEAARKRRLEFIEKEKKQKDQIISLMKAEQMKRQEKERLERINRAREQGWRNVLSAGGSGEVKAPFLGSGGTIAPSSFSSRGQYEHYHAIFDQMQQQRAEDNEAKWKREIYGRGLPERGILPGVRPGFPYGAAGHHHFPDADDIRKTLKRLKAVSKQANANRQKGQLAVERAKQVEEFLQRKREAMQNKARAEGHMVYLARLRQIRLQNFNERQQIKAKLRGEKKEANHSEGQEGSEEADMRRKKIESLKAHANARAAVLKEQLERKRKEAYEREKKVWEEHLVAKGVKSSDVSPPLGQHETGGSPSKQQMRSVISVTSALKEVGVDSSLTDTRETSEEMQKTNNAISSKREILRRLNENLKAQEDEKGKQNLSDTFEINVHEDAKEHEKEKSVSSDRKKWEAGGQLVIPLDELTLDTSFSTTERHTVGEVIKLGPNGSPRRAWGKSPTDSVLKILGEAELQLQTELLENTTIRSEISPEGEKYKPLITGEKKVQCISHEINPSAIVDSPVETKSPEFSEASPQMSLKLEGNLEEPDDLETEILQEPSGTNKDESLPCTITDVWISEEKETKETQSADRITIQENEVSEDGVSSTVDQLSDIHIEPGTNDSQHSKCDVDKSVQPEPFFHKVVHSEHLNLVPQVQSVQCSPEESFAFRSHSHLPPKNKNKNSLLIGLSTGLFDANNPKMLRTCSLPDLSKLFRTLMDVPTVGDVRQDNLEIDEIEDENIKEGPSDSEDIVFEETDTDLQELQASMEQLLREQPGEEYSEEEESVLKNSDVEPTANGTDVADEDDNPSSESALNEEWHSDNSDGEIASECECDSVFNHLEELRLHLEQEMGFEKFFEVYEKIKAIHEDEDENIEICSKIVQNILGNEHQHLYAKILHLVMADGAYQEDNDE

[13] = biological target: T5, Serine/threonine-protein kinase Nek1 (Homo sapiens); conditions: at 1 µM
[14] = biological target: T6, Serine/threonine-protein kinase Nek2 (Homo sapiens) (UniProt P51955); conditions: at 0.1 µM
T6 sequence (whole entry): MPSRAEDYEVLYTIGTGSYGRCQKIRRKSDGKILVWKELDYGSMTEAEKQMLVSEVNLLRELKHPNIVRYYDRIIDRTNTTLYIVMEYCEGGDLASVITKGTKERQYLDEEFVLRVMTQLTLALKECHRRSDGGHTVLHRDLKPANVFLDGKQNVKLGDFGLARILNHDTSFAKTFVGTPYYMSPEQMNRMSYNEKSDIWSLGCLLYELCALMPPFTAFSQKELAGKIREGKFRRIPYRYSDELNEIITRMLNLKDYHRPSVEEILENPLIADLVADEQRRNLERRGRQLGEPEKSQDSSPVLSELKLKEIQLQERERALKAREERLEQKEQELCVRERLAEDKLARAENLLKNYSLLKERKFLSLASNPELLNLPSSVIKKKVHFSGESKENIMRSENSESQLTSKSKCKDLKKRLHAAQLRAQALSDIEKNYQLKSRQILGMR

[15] = biological target: T6, Serine/threonine-protein kinase Nek2 (Homo sapiens); conditions: at 1 µM
[16] = biological target: Serine/threonine-protein kinase Nek6 (Homo sapiens) (UniProt Q9HC98); conditions: at 0.1 µM
[17] = biological target: Serine/threonine-protein kinase Nek6 (Homo sapiens) (UniProt Q9HC98); conditions: at 1 µM
[18] = biological target: Serine/threonine-protein kinase Nek7 (Homo sapiens) (UniProt Q8TDX7); conditions: at 0.1 µM
[19] = biological target: Serine/threonine-protein kinase Nek7 (Homo sapiens) (UniProt Q8TDX7); conditions: at 1 µM
[20] = biological target: T7, Serine/threonine-protein kinase Nek9 (Homo sapiens) (UniProt Q8TD19); conditions: at 0.1 µM;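 also: reported value is the mean percent inhibition of NEK9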
T7 sequence (whole entry): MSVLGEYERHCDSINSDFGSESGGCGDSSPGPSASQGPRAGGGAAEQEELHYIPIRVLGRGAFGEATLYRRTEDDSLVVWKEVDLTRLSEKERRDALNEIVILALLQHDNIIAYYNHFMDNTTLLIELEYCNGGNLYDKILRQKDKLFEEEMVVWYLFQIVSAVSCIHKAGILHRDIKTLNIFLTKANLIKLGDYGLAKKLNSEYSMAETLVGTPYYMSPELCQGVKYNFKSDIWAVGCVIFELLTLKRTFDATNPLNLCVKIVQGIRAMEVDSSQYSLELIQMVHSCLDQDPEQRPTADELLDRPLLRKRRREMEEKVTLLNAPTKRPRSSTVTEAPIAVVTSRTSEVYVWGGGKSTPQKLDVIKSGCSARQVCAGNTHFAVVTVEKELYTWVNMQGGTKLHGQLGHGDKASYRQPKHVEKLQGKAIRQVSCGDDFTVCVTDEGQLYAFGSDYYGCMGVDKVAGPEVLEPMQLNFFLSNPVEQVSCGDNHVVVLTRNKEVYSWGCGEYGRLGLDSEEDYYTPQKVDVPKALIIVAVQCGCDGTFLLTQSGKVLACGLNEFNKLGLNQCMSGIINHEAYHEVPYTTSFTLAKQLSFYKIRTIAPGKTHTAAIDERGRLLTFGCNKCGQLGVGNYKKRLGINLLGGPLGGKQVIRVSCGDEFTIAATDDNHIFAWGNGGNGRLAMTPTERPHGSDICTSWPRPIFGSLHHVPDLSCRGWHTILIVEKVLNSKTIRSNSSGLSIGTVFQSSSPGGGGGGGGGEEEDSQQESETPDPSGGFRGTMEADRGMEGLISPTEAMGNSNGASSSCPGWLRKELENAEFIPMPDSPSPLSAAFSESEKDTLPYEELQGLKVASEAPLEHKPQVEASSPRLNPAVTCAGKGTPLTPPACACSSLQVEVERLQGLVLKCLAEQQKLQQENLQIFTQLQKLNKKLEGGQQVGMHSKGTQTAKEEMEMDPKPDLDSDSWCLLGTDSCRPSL

Sequence of Serine/threonine-protein kinase Nek6 (Homo sapiens) (Q9HC98 whole entry): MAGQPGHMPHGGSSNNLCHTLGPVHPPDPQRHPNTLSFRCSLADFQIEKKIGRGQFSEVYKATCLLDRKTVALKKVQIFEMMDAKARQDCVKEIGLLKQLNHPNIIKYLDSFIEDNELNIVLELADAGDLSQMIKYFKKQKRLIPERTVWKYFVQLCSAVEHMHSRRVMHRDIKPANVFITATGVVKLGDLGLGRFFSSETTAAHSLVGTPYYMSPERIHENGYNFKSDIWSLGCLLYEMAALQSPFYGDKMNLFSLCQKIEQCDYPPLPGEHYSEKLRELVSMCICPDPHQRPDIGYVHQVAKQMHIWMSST
Sequence of Serine/threonine-protein kinase Nek7 (Homo sapiens) (Q8TDX7 whole entry, looked up): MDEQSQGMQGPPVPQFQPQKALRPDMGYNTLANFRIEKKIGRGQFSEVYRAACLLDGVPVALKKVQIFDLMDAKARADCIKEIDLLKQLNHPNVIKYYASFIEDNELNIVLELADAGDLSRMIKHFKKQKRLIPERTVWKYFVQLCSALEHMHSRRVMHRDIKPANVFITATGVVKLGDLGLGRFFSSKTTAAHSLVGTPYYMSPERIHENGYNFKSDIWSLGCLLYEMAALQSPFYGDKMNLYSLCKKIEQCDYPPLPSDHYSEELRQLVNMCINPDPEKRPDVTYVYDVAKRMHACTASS
Sequence of Casein kinase II subunit alpha (Homo sapiens) (P68400 whole entry, looked up): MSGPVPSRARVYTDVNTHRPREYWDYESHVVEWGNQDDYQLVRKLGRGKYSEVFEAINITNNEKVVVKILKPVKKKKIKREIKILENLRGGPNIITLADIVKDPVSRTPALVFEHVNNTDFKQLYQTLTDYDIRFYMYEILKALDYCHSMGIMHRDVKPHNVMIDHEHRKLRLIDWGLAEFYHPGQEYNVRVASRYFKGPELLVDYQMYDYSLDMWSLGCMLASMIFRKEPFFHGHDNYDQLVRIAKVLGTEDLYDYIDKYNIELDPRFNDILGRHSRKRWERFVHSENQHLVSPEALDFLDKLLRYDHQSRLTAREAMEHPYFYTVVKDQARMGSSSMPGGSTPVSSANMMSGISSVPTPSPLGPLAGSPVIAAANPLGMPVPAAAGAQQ
Sequence of Sphingosine kinase 1 (Homo sapiens) (Q9NYA1 whole entry): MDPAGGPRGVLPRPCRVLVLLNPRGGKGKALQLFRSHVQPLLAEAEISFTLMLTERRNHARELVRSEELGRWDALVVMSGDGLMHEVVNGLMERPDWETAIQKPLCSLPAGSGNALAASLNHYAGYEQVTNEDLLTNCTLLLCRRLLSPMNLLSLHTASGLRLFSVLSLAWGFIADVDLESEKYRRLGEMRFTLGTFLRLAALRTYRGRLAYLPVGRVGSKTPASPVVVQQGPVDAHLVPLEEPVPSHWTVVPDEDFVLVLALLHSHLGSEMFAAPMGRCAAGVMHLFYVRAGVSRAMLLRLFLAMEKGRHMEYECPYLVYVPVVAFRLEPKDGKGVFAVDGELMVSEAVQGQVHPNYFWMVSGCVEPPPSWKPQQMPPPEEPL

Structure (SMILES): O=C1NC(=O)C(c2cccc(Cl)c2)=C1Nc1ccc(Cl)c(C(=O)O)c1
- inhibition [1]: 2.31%
- inhibition [2]: -0.06%
- inhibition [3]: 0.61%
- inhibition [4]: 2.24%
- inhibition [5]: 7.88%
- inhibition [6]: 2.51%
- inhibition [7]: -0.25%
- inhibition [8]: 3.73%
- inhibition [9]: 4.76%
- inhibition [10]: 6.56%
- inhibition [11]: 6.69%
- inhibition [12]: 2.39%
- inhibition [13]: 1.69%
- inhibition [14]: 3.91%
- inhibition [15]: 3.63%
- inhibition [16]: 2.53%
- inhibition [17]: 5.19%
- inhibition [18]: 2.65%
- inhibition [19]: 1.25%
- inhibition [20]: -5.63%
